The supplement of paper PMC11732987, “Enantioselective OTUD7B fragment discovery through chemoproteomics screening and high-throughput optimisation” (Communications Chemistry, 2025)

What was measured:
Assay in all cases: log2 ratio of Biotin-Ahx-Ub-VS probe labelling (fragment/DMSO); higher = less target engagement (more negative = stronger competition), active = hit call of the paper (q ≤ 0.05, log2 ratio ≤ -1)
Details in all cases: compound concentration: 200 uM; treatment time: 3 h
USP42 = target: T1, USP42 (UniProt Q9H9J4)
T1 sequence (whole entry): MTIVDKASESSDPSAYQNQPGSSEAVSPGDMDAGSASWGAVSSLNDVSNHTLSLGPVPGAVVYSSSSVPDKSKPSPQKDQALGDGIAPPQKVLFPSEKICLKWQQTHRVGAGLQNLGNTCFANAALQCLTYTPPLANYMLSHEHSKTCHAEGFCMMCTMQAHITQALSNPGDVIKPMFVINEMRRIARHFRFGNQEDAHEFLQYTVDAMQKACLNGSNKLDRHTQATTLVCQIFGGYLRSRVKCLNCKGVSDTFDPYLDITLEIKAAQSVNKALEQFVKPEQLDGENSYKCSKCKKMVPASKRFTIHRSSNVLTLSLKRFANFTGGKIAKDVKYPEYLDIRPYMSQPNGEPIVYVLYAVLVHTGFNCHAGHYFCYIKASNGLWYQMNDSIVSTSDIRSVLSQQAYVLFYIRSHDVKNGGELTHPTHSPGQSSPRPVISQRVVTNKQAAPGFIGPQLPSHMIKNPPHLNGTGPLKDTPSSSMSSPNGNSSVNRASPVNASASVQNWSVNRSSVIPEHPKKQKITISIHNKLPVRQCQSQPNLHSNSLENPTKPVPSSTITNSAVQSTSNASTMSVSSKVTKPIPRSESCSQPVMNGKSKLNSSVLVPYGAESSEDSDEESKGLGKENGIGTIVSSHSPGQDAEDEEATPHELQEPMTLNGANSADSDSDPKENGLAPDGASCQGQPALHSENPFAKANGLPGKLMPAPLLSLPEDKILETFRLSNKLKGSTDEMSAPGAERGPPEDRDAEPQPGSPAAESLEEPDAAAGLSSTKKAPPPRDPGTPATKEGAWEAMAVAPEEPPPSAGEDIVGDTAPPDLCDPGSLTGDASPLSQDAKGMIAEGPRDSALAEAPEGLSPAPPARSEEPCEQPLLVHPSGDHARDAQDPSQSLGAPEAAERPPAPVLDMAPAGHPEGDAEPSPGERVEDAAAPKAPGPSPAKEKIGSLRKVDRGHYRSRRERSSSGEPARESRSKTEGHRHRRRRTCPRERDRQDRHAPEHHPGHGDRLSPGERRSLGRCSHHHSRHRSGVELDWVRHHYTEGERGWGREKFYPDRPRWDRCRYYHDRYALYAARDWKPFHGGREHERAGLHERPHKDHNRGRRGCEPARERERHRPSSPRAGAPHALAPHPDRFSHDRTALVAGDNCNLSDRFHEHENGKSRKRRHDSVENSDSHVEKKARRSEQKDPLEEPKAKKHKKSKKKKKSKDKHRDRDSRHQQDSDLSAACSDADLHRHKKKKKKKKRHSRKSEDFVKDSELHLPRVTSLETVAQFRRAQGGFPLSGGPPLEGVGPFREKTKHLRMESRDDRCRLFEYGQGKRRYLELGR
In short: (§1)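 HEK293T lysate in Tris/CHAPS/IGEPAL buffer with protease inhibitors (495 µg per sample) was given fragment at 200 µM or vehicle for 3 h, in triplicate. It then received Biotin-Ahx-Ub-VS at 0.5 µM final for 1 h. Labelled DUBs were NeutrAvidin-enriched, digested with LysC and trypsin, and run by diaPASEF LC-MS/MS. Values are average log2 fragment/vehicle ratios by unpaired t-test on global-median-normalised Spectronaut quantities of proteins with ≥2 unique peptides.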

USP46 = USP46 (UniProt P62068)
In short: as §1

USP47 = target: T2, USP47 (UniProt Q96K76)
T2 sequence (whole entry): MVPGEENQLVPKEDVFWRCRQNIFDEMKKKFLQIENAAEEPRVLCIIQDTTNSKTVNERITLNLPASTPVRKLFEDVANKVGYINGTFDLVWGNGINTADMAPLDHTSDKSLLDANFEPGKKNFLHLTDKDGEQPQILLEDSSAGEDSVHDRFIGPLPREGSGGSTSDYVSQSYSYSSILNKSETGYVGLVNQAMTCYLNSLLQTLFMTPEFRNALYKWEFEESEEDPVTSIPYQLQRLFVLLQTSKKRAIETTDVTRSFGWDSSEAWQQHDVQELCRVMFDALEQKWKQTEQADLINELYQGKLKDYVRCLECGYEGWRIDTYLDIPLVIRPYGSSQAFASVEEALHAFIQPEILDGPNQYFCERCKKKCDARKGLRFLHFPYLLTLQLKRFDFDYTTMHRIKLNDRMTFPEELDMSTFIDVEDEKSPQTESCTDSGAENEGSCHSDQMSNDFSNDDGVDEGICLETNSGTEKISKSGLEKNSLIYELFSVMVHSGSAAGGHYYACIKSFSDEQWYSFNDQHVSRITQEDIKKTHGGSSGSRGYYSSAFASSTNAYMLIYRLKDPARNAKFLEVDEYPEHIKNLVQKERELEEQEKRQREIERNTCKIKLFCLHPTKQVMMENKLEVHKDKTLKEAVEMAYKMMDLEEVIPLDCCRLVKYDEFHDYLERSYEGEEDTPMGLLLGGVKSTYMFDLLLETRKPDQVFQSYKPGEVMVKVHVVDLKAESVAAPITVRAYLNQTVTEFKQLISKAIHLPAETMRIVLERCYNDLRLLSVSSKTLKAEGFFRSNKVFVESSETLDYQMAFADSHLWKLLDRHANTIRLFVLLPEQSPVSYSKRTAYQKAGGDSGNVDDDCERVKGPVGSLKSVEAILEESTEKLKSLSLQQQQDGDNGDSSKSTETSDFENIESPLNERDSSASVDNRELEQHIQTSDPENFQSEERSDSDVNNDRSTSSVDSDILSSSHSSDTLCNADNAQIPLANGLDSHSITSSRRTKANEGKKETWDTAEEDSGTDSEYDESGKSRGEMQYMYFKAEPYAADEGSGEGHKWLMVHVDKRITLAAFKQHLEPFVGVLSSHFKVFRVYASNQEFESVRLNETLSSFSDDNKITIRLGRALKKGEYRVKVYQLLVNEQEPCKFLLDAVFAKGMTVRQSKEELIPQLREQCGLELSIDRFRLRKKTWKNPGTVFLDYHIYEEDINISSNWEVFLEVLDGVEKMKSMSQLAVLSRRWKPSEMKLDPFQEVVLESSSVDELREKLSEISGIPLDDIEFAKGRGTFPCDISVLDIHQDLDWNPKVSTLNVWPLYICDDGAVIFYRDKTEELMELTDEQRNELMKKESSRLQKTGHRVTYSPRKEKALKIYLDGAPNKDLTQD
In short: as §1

USP48 = target: T3, USP48 (UniProt Q86UV5)
T3 sequence (whole entry): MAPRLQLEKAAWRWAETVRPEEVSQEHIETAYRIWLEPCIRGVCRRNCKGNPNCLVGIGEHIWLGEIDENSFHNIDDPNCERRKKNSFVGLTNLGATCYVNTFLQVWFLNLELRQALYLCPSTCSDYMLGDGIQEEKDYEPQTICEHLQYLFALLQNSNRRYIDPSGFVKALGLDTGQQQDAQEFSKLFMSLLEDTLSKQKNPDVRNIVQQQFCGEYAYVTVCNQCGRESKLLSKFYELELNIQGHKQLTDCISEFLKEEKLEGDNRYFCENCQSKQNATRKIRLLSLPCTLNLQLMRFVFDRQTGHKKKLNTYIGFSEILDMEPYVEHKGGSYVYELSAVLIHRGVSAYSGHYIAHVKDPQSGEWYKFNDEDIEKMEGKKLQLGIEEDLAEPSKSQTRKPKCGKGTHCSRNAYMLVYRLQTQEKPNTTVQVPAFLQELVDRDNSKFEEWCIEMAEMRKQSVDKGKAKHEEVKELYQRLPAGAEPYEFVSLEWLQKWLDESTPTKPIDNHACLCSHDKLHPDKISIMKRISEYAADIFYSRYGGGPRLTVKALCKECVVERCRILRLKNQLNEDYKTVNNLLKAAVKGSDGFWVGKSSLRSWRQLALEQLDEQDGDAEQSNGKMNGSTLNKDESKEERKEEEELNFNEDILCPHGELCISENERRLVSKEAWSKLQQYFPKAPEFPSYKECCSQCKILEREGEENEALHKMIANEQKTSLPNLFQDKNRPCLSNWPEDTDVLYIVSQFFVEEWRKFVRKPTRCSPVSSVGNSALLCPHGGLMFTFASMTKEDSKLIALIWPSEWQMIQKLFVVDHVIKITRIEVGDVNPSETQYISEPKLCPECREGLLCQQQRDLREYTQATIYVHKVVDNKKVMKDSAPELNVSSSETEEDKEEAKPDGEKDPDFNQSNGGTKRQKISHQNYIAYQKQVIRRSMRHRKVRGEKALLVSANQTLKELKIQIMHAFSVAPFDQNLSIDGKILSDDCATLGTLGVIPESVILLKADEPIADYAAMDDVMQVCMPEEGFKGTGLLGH
In short: as §1

USP5 = target: T4, USP5 (UniProt P45974)
T4 sequence (whole entry): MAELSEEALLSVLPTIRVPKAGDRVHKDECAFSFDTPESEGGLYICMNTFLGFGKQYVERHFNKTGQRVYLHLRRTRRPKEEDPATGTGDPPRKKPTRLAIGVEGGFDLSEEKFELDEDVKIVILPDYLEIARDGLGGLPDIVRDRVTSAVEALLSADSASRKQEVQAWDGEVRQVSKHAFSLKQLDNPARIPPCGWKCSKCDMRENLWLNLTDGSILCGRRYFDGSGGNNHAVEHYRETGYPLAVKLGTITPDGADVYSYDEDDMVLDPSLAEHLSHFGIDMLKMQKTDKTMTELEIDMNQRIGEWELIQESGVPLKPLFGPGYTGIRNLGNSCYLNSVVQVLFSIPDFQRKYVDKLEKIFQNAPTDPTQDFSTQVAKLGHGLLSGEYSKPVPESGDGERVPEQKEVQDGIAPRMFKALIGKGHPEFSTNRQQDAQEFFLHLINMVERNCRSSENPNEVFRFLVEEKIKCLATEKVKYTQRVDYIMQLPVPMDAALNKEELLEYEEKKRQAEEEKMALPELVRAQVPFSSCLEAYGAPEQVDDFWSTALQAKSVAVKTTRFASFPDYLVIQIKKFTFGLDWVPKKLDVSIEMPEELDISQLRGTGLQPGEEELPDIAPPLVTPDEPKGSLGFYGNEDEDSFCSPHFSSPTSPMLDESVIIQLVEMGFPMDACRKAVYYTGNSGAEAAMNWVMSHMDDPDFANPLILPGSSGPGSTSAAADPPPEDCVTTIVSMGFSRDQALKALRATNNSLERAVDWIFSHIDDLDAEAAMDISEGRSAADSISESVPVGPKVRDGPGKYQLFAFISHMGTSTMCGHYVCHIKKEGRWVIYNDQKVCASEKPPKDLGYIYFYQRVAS
In short: as §1

USP54 = USP54 (UniProt Q70EL1)
In short: as §1

USP7 = USP7 (UniProt Q93009)
In short: as §1

USP8 = target: T5, USP8 (UniProt P40818)
T5 sequence (whole entry): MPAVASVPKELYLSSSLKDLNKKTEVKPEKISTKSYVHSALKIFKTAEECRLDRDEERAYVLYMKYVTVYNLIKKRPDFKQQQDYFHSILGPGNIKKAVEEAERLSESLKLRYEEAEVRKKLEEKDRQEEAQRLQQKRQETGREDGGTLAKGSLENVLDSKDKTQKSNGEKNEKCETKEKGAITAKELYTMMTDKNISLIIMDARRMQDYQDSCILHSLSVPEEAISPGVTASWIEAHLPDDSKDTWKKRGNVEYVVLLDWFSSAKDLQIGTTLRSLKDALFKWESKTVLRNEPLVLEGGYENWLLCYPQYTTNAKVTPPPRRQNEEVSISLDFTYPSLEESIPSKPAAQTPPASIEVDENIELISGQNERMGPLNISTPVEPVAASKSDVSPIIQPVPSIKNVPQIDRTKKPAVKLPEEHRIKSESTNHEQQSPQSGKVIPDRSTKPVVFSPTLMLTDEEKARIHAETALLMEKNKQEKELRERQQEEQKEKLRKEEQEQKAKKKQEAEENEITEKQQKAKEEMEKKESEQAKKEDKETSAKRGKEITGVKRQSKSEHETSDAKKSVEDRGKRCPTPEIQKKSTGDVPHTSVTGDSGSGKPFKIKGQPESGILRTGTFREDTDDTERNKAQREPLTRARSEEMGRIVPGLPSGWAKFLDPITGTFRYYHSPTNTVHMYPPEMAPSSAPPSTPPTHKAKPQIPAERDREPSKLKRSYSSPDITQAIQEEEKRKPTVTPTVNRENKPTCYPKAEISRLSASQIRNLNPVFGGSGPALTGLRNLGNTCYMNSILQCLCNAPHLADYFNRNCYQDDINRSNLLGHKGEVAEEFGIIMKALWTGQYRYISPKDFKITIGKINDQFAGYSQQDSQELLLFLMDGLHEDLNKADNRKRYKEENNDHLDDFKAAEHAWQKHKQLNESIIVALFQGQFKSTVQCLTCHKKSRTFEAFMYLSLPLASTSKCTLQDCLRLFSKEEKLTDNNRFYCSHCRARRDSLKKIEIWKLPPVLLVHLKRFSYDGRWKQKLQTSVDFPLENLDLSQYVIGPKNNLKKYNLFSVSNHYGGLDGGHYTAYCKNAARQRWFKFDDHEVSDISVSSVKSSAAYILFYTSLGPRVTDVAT
In short: as §1

Measured: log2 ratio of Biotin-Ahx-Ub-VS probe labelling

USP46, sequence (P62068 whole entry): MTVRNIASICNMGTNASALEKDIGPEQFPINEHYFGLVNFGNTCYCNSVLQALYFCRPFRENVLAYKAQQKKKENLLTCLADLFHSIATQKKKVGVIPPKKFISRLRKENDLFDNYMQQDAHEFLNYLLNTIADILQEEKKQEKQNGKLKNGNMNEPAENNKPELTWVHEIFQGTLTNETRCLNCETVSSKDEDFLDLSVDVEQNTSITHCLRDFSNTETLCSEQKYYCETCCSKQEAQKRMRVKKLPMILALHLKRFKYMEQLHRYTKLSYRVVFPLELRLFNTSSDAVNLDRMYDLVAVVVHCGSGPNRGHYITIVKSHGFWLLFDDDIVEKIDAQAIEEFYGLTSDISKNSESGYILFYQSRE
USP7, sequence (Q93009 whole entry, looked up): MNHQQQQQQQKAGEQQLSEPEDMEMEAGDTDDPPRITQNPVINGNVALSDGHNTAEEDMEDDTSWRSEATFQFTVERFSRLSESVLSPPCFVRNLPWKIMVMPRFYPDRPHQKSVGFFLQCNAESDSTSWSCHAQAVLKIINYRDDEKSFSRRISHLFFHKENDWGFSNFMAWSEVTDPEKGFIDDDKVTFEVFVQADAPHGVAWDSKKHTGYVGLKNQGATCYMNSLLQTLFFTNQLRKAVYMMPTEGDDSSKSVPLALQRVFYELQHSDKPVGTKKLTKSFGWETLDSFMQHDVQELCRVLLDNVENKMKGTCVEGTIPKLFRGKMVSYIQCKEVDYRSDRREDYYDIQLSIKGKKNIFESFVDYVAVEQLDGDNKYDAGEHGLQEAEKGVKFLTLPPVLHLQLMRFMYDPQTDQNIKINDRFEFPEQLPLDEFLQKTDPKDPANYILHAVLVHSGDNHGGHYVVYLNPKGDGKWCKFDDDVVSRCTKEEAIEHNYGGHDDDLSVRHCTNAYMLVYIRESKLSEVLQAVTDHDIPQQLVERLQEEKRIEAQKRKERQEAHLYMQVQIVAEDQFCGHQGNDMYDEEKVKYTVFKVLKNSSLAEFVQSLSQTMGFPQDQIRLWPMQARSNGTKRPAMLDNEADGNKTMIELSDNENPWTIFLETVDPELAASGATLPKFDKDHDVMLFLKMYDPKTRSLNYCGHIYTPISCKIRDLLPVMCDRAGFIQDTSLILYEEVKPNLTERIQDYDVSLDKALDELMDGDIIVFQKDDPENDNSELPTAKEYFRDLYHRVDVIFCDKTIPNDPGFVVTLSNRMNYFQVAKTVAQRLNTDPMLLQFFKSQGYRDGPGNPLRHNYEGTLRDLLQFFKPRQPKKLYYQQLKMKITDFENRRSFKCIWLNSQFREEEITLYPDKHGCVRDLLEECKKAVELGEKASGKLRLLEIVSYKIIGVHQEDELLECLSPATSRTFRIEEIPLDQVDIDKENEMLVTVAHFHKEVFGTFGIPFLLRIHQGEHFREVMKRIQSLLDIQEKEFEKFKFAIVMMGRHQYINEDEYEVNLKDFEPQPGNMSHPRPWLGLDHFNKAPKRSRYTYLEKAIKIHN
USP54, sequence (Q70EL1 whole entry): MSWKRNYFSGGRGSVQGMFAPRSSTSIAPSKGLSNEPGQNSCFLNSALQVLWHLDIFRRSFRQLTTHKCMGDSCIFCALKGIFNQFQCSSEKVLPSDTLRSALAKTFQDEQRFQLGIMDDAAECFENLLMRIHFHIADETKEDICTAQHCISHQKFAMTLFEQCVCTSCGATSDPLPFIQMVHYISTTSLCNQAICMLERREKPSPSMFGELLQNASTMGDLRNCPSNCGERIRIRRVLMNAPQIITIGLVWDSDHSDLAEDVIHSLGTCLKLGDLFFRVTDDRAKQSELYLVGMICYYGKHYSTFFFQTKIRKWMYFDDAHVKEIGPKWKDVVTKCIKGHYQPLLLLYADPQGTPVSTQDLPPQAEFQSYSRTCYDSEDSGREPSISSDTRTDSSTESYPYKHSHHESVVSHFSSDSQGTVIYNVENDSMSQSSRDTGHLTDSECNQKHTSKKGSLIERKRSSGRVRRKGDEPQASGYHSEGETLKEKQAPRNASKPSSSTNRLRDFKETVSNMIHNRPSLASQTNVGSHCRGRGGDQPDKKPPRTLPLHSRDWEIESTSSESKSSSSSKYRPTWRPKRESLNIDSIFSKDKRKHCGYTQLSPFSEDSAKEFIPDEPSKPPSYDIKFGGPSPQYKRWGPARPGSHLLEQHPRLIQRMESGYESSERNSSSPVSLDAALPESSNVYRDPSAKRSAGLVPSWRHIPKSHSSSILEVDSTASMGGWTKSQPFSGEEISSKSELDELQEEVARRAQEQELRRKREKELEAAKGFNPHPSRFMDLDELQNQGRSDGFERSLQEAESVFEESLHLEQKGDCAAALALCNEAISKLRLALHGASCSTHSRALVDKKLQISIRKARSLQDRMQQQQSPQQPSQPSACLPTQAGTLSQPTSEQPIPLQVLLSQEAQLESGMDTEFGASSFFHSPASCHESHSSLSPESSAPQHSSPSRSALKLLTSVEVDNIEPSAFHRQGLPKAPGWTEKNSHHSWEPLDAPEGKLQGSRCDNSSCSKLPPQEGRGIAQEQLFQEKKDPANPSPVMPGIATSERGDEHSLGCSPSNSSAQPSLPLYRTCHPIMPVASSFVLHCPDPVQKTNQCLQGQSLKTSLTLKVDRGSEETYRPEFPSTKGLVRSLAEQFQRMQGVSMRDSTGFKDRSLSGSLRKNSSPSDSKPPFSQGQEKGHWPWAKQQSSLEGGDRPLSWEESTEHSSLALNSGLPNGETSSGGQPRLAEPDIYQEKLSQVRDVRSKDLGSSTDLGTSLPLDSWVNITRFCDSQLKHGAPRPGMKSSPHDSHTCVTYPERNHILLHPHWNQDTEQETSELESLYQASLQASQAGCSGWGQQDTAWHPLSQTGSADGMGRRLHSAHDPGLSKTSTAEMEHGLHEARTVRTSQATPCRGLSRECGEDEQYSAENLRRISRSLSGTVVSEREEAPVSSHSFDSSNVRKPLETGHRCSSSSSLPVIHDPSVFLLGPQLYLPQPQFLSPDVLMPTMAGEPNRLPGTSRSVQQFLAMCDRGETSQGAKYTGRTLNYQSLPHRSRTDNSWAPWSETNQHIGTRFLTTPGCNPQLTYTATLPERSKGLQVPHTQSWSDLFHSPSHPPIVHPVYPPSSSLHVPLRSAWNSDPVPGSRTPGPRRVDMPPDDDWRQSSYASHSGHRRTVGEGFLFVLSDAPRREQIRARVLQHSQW

Cl.O=C(CCl)N1CCC(n2nc3ccccc3n2)CC1
active: USP7 -1.88
inactive: USP42 0.181 | USP46 -0.321 | USP47 -0.894 | USP48 -0.485 | USP5 -0.467 | USP54 -0.186 | USP8 -0.518
